FEN1 inh: blocks human flap endonuclease 1; P39748; Recombinant FEN1 flap cleavage, fluorescence, 15 min; Potency, µM (titrated, usually from 114 µM), hits mostly inhibitors; 0.35% of 390,000 active; AID 588795; also: nearly all actives have a fitted effect of over 65% in size
Target sequence (P39748 whole entry, looked up): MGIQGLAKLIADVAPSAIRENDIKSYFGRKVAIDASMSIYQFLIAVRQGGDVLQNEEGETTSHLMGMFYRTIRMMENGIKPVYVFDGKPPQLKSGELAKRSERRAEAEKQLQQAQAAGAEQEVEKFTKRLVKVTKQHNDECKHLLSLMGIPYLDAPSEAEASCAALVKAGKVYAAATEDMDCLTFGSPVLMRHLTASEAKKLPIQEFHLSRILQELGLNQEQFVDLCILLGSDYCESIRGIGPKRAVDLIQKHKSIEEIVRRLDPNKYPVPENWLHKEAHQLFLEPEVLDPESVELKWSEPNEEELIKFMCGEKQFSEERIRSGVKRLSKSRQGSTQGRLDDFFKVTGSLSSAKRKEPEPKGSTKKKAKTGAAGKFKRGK
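Enzyme 10 nM, 15 min RT preincubation with compound; start with substrate 50 nM final; reads at 0 and 15 min; qHTS titration, four-parameter Hill fit.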
PGK inhibitor: blocks T. brucei phosphoglycerate kinase; 0.043% of 380,000 active; Potency, µM (titrated, usually from 57.5 µM), most hits filed as inhibitors; P07378; PGK/GAPDH coupled, Kinase-Glo luminescence, 60 min; also: nearly all actives have a fitted effect of over 60% in size
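Recombinant glycosomal PGK reaction used 1,3-bisphosphoglycerate generated in-well by GAPDH (100nM final) in 100mM TEA pH 7.6, 5mM MgCl2, 0.01% Tween-20. After 60 minutes at room temperature, ATP was read by Kinase-Glo Plus luminescence end-point.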
WRN inhibitor: blocks human WRN helicase; Potency, µM (series often up to 114 µM), most hits filed as inhibitors; 0.46% of 360,000 active; WRN helicase unwinding, fluorescent forked duplex, kinetic; also: nearly all actives have a fitted effect of over 55% in size
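Screening of the MLSMR collection measured strand separation of a quenched forked DNA duplex (100 nM) by 20 nM WRN with 2 mM ATP, all final. Compounds were preincubated with enzyme 15 min at room temperature.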
PI5P4K alpha inh: blocks human PI5P4K alpha kinase activity | P48426 | PI5P4Kalpha enzyme, ADP-Glo luminescence, 60 min; hits give low values | max response, % | 1.2% of 330,000 active; active = max response of -50% or lower; inconclusive = between -30% and -50%; inactive = -30% or higher; also: value at the top dose of about 77 µM
Target sequence (P48426 whole entry, looked up): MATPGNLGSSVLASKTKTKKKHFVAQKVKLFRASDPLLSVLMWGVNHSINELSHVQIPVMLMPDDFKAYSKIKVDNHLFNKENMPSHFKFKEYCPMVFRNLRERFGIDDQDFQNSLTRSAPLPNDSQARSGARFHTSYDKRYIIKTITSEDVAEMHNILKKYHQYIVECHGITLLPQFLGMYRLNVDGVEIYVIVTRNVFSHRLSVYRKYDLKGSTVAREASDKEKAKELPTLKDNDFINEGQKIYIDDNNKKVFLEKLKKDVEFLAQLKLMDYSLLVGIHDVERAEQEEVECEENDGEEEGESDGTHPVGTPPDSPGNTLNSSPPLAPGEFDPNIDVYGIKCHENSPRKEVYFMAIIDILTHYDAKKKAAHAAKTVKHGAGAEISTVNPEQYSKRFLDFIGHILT
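qHTS, 1536-well: enzyme/substrate mix, compound by pin tool, 5 microM ATP final; RT 60 min; ADP-Glo reagents 1 (45 min) then 2 (30 min); luminescence.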
Pin1 inh: inhibitors of human Pin1 | Q13526 | 0.009% of 390,000 active | Potency, µM (doses to about 115 µM), actives largely listed as inhibitors | Pin1 FP peptide displacement, HiFluor488, 10 min; active = well fitted inhibition curve with a large enough effect in the polarisation, with a control signal flat, not every such curve was filed as active; inconclusive = small, poorly fitted or top-dose-only effect, or effect the other way, or a change in a side signal; inactive = no such curve, though single readings can be large or run the other way; the % refers to the polarisation
GRP78 ERSR act: inducers of ER stress response in human glioma cells; U87-MG GRP78 promoter luciferase reporter, 16 h; Potency, µM, usual class: activators; 0.02% of 420,000 active; also: series mostly up to about 76 µM; nearly all actives have a fitted effect of over 35% in size
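Stably transfected U87-MG human glioma cells carrying a GRP78-based luminescent sensor were seeded at 1000 cells/well, pin-dosed with compounds and incubated 16 h. Luciferase reagent was then added, and end-point luminescence was read after 10 min at room temperature.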
Of the large screens only hits and unclear results are named; the others gave an inactive call. Most compounds without a hit are left out; they make up all but 1.3% or so of the library. Unless noted, calls follow the shape of the dose curve; as a rule, active = well fitted curve in the direction sought with a large enough effect; inconclusive = small, poorly fitted or top-dose-only effect, or another doubt; inactive = no such curve, though single readings can be large; an effect the other way counts as inactive or inconclusive.

N#CCCn1cc(C=C2C(=O)NC(=O)NC2=O)c(-c2ccccc2)n1	none
O=C(O)CCn1cc(C=C2C(=O)NC(=S)NC2=O)c(-c2ccccc2)n1	WRN inhibitor inconclusive, PI5P4K alpha inh -91.1, Pin1 inh inconclusive
O=C1c2ccccc2C(=O)c2ccccc21	none (no result: FEN1 inh, PGK inhibitor, WRN inhibitor, PI5P4K alpha inh, Pin1 inh)
O=C(O)c1cccc2c1NC(C(=O)O)C1CC(Sc3ccccc3[N+](=O)[O-])C(Cl)C21 (configuration not stated)	FEN1 inh 44.7µM, PGK inhibitor 11.2µM, WRN inhibitor 31.6µM, PI5P4K alpha inh -67.4 (no result: Pin1 inh)
C/C(=N\NC(=O)c1ccccc1)c1c(O)n(Cc2ccccc2)c(=O)[nH]c1=O	PI5P4K alpha inh -68.1
CCOc1ccc(N2CC(c3nc4ccccc4n3CCC3CCCCC3)CC2=O)cc1 (configuration not stated)	Pin1 inh inconclusive (no result: WRN inhibitor, PI5P4K alpha inh)
O=C1NC(=O)N(c2ccc(Cl)cc2)C(=O)/C1=C/c1coc2ccc(O)cc2c1=O	WRN inhibitor inconclusive, PI5P4K alpha inh -58.4
C[C@@H]1O[C@@H](OC2CC(O)C3(CO)C4C(CCC3(O)C2)C2(O)CCC(C3=CC(=O)OC3)C2(C)C[C@H]4O)[C@H](O)[C@H](O)[C@H]1O (some centres not stated)	none (no result: FEN1 inh, PGK inhibitor, WRN inhibitor, PI5P4K alpha inh, Pin1 inh)
C=CCN1C(=O)NC(=O)/C(=C/c2cnc(SC)nc2)C1=O	WRN inhibitor inconclusive, PI5P4K alpha inh -57.2
O=C(N/N=C/c1c(O)n(CCc2ccc(F)cc2)c(=O)[nH]c1=O)c1ccccc1	none
COc1ccc(C(=O)NCCn2cc(SC(C)c3ccccc3)c3ccccc32)cc1OC (configuration not stated)	FEN1 inh inconclusive (no result: WRN inhibitor, PI5P4K alpha inh)
Cc1cc(/C=C2\C(=O)NC(=O)N(c3ccc(Cl)cc3)C2=O)c(C)n1-c1cccc(C(=O)O)c1	FEN1 inh inconclusive, WRN inhibitor inconclusive, PI5P4K alpha inh inconclusive
CCCCCc1cc(O)c2c(c1)OC(C)(C)c1ccc(C)cc1-2	none (no result: FEN1 inh, PGK inhibitor, WRN inhibitor, PI5P4K alpha inh, Pin1 inh)
C[S@@](=O)CCCCN=C=S	none (no result: FEN1 inh, PGK inhibitor, WRN inhibitor, PI5P4K alpha inh, Pin1 inh)
C=CCN1C(=O)NC(=O)/C(=C/c2cc3c4c(c2)CCCN4CCC3)C1=O	PI5P4K alpha inh inconclusive
CC(Oc1ccccc1)C(=O)Nc1ccc(C(=O)OCc2cc(=O)n3nc(C4CC4)sc3n2)cc1 (configuration not stated)	Pin1 inh inconclusive (no result: WRN inhibitor, PI5P4K alpha inh)
CC(C)C[C@H]1CNC(=S)N1CC1CCN(CC2CCC(C(C)(C)C)CC2)CC1 (some centres not stated)	FEN1 inh inconclusive
O=C(O)CCn1cc(C=C2C(=O)NC(=S)NC2=O)c(-c2cc3ccccc3oc2=O)n1	FEN1 inh inconclusive, WRN inhibitor inconclusive, PI5P4K alpha inh -71.4
Cc1cc(/C=C2\C(=O)NC(=O)N(c3cccc(F)c3)C2=O)c(C)n1-c1cc(C(=O)O)cc(C(=O)O)c1	FEN1 inh inconclusive, PGK inhibitor inconclusive, WRN inhibitor inconclusive, PI5P4K alpha inh -81.3, Pin1 inh inconclusive
CC(C)CCOP(=O)(c1ccc(N(C)C)cc1)C(O)c1c(Cl)cccc1Cl (configuration not stated)	Pin1 inh inconclusive
O=C(N/N=C/c1c(O)n(CCc2ccc(F)cc2)c(=O)[nH]c1=O)c1ccncc1	PI5P4K alpha inh -64.8
C=CCC1=C(C)C(OC(=O)C2C(C=C(C)C)C2(C)C)CC1=O (configuration not stated)	none (no result: FEN1 inh, PGK inhibitor, WRN inhibitor, PI5P4K alpha inh, Pin1 inh)
CCOc1ccc2nc(N=Nc3c(O)[nH]c(=S)[nH]c3=O)sc2c1	FEN1 inh inconclusive, PI5P4K alpha inh -79.8
CCc1cc(OC)c(CC(C)N)cc1OC (configuration not stated)	none (no result: FEN1 inh, PGK inhibitor, WRN inhibitor, PI5P4K alpha inh, Pin1 inh)
COc1ccc(/C=C2\C(=O)NC(=O)N(Cc3ccccc3)C2=O)c(OC)c1OC	FEN1 inh inconclusive
C=CCN1C(=O)/C(=C/c2ccc(N3CCOCC3)o2)C(=O)NC1=S	Pin1 inh inconclusive
COc1cc2c(cc1O)C[C@H]1NCCc3cc4c(c-2c31)OCO4	FEN1 inh 10µM, WRN inhibitor inconclusive, Pin1 inh inconclusive, GRP78 ERSR act inconclusive
COC(=O)C1=Nc2ccccc2/C1=C\c1c(O)n(C)c(=O)n(C)c1=O	PI5P4K alpha inh -70.1
CCC(=O)OC1[C@@H](N2CCCCC2)C[C@H]2[C@@H]3CC[C@H]4C[C@H](OC(C)=O)[C@@H](N5CCCCC5)C[C@]4(C)[C@H]3CC[C@]12C (some centres not stated)	none (no result: FEN1 inh, PGK inhibitor, WRN inhibitor, PI5P4K alpha inh, Pin1 inh)
On1ccccc1=S	FEN1 inh inconclusive, PI5P4K alpha inh -100.2
O=C(O)c1cc[c]([Hg][Cl])cc1	FEN1 inh 25.1µM, PI5P4K alpha inh -57.7
O=C1NC(=O)N(c2ccccc2)C(=O)/C1=C/c1coc2ccc(O)cc2c1=O	WRN inhibitor inconclusive, PI5P4K alpha inh -66.0
c1ccc2c(c1)[IH]c1ccccc1-2	FEN1 inh 50.1µM
C=CCN1C(=O)NC(=O)/C(=C\c2ccc(-c3ccccc3[N+](=O)[O-])o2)C1=O	FEN1 inh inconclusive, WRN inhibitor inconclusive, PI5P4K alpha inh -53.0
CCOc1ccc2nc(N=Nc3c(O)[nH]c(=O)[nH]c3=O)sc2c1	PI5P4K alpha inh -86.4, Pin1 inh inconclusive
COC(=O)C1=Nc2ccccc2/C1=C\c1c(O)n(-c2ccc(Br)cc2)c(=O)[nH]c1=O	WRN inhibitor 50.1µM, PI5P4K alpha inh -101.6, Pin1 inh inconclusive
CC(C)c1ccc(N2C(=O)NC(=O)/C(=C\C=C\c3ccco3)C2=O)cc1	FEN1 inh inconclusive, WRN inhibitor inconclusive, PI5P4K alpha inh -69.2, Pin1 inh inconclusive
CC(=NCCc1c[nH]c2ccccc12)c1c(O)n(Cc2ccccc2)c(=O)[nH]c1=O	none
O=C1NC(=O)N(Cc2ccccc2)C(=O)/C1=C/C=C/c1ccco1	FEN1 inh inconclusive, WRN inhibitor 50.1µM, PI5P4K alpha inh -52.9, Pin1 inh inconclusive
COc1ccc(C(=O)O)cc1OC	none
Cc1ccc(NS(=O)(=O)c2ccc(Cl)c(N=Nc3c(O)[nH]c(=O)[nH]c3=O)c2)cc1Cl	FEN1 inh 44.7µM, PI5P4K alpha inh inconclusive, Pin1 inh inconclusive
CC(C)OC(=O)C(O)(c1ccc(Cl)cc1)c1ccc(Cl)cc1	none (no result: FEN1 inh, PGK inhibitor, WRN inhibitor, PI5P4K alpha inh, Pin1 inh)
O=C1NC(=O)N(Cc2ccco2)C(=O)/C1=C/c1ccc(-c2cccc([N+](=O)[O-])c2)o1	FEN1 inh inconclusive, PGK inhibitor inconclusive, WRN inhibitor 22.4µM, PI5P4K alpha inh -80.2, Pin1 inh inconclusive
Oc1ccc(/C=N/NP(=S)(c2ccccc2)c2ccccc2)c(O)c1O	FEN1 inh inconclusive, WRN inhibitor inconclusive, PI5P4K alpha inh -51.2
O=C(N/N=C/c1c(O)n(CCc2ccccc2)c(=O)[nH]c1=O)c1ccncc1	PI5P4K alpha inh -76.7
COC(=O)C1=Nc2ccccc2/C1=C\c1c(O)n(-c2ccc(OC)cc2)c(=O)[nH]c1=O	WRN inhibitor inconclusive (no result: PI5P4K alpha inh)
